Most compounds without a hit are left out; they make up all but 3.4% or so of the library.
MEKK3 PB1 HTS – modulators of MEKK3-MEK5 PB1 binding, primary screen, biochemical, wildtype MEKK3, multiplex bead flow cytometry, Alexa488-MEK5; actives 1.4% (n = 290,000); bead-based flow cytometry, Alexa488-MEK5 binding to MEKK3; actives lie on both sides; 0 = blocked by unlabeled MEK5, 100 = vehicle; binding response (% of control), % at 10 µM; Mitogen-activated protein kinase kinase kinase 3 (Homo sapiens), Q99759; AID 1529, 2009;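 active = binding response more than 3 SD above or below the average of its plate-row segment, actives on both sides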;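 note: Alexa488 bead fluorescence after subtracting the streptavidin-only scavenger bead signal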
TMEM16A inh – TMEM16A chloride channel inhibitors, primary screen, cell-based, HTS. Anoctamin-1 (Mus musculus), Q8BHY3. HEK293 TMEM16A/YFP iodide influx fluorescence, ionomycin. normalized B-score (activity score, 25-100; higher = stronger inhibition) at 10 µM. actives 1.2% (n = 310,000). AID 588511, 2011;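 active = ratio plate-corrected score three or more library SD toward inhibition, starting fluorescence score within five deviations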;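 note: score derived from kinetic fluorescence span divided by baseline fluorescence per well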
NTR1 ag – agonists of human NTR1, primary screen, imaging, U2OS cells, beta-arrestin-GFP, high content | NTR1-U2OS beta-arrestin-GFP spot imaging, agonist mode | activation, % at 20 µM | AID 493036, 2011 | actives 0.17% (n = 330,000);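 active = activation at or above 40% of the spot to cytoplasm intensity ratio, with at least 20 cells analyzed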
Target sequence (P30989 whole entry, looked up): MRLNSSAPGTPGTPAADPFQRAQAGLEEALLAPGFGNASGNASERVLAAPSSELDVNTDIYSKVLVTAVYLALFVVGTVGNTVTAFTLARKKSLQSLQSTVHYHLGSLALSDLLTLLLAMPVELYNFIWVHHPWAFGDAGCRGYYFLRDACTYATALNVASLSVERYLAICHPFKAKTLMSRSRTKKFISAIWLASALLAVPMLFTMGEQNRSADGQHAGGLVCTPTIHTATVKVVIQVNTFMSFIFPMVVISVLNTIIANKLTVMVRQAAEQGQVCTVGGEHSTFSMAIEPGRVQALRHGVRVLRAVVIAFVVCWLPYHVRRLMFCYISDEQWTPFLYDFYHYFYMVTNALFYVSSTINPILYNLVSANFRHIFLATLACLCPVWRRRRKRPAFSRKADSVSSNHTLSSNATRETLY
MEKK2 mut-MEK5 – MEK5 binding signal on mutant MEKK2 PB1, primary screen, biochemical, multiplex bead flow cytometry, Alexa488-MEK5. percent response, % at 10 µM. Alexa488-MEK5 binding to MEKK2 mutant. AID 1530, 2009. actives 0.35% (n = 290,000); in the data active = percent response above about 24%, passing the limit was not always enough
ANO1 activ – TMEM16A chloride channel activators or potentiators, primary screen, cell-based, HTS | HEK293 TMEM16A/YFP-H148Q/I152L, iodide quench fluorescence; hits give low values | B-score at 10 µM | actives 0.3% (n = 340,000) | AID 623877, 2012;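 active = fluorescence-ratio B-score plate-corrected deviation score at least 3 library SD below zero, with starting fluorescence score within 5 deviations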;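 note: channel opened by trigger with iodide after compound preincubation; score built on the fluorescence ratio of max minus min over baseline; more negative score means more quench and so TMEM16A activation or potentiation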
MEKK2wt PB1 HTS – modulators of MEK5 binding to wildtype MEKK2, primary screen, biochemical, multiplex bead flow cytometry, Alexa488-MEK5. Mitogen-activated protein kinase kinase kinase 2 (Homo sapiens), Q9Y2U5. Alexa488-MEK5 binding to MEKK2 WT; actives lie on both sides. binding response (% of control), % at 10 µM. actives 1.1% (n = 290,000). AID 1531, 2009; in the data active = binding response below about 67% or above about 130%
TMEM16A reconf – TMEM16A chloride channel inhibitors, confirmation, cell-based, re-confirmation | actives 39% (n = 2,300) | inhibition, % at 10 µM | AID 652189, 2013 | HEK293 TMEM16A/YFP-H148Q, iodide quench fluorescence; ionomycin added to raise cell calcium | shares compounds with TMEM16A inh;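 active = mean duplicate percent inhibition, scaled so buffer wells are 0 and the reference blocker 100, over three buffer SD above buffer mean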
HEK293 Ca mobil – calcium mobilization in TMEM16A/YFP HEK293 cells, confirmation, counter-screen for TMEM16A inhibitor project | shares compounds with TMEM16A inh | Fluo4 calcium mobilization | calcium response (% of ionomycin), % at 10 µM | AID 652231, 2013 | actives 2% (n = 2,300);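 active = duplicate-averaged calcium signal over 20% of the ionomycin maximum, relative to buffer baseline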;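 note: each well's signal is peak minus trough fluorescence divided by its pre-addition baseline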
Parental YFP cnt – iodide YFP quench changes in parental YFP-HEK293, counter-screen for TMEM16A inhibitor project, cell-based. shares compounds with TMEM16A inh. 2,300 tested, under 10 active. YFP ratio F(max-min)/F0 at 10 µM. AID 652233, 2013. ionomycin;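 active = yellow fluorescent protein signal ratio exceeding the buffer control mean by over 5 SD of those controls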;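 note: ratio is mean of duplicate wells from kinetic YFP trace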
ClC-1 rat inh – ClC-1 chloride channel inhibition, selectivity assay for TMEM16A inhibitor project, cell-based, voltage-dependent ClC-1 | shares compounds with TMEM16A inh | CHO ClC-1-YFP, iodide influx fluorescence quench; iodide control reads 0, buffer control 100 | ratio percent, % at 10 µM | 2,300 tested, under 10 active | AID 652236, 2013;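 active = duplicate-mean ratio percent above the mean of iodide-only control wells, which defines zero, plus 5 of their SD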;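 note: higher percent means stronger block of ClC-1 iodide influx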
A number is an active result; – = inactive; · = not tested or not shown.

SMILES	MEKK3 PB1 HTS	TMEM16A inh	NTR1 ag	MEKK2 mut-MEK5	ANO1 activ	MEKK2wt PB1 HTS	TMEM16A reconf	HEK293 Ca mobil	Parental YFP cnt	ClC-1 rat inh
CCN(CC)c1ccc(N=Cc2c(O)n(-c3ccc(OC)cc3)c(=O)[nH]c2=O)cc1	–	–	–	–	–	–	·	·	·	·
O=[N+]([O-])c1ccc(N2CCCC(C(F)(F)F)C2)c2ccncc12 (stereo unspecified)	–	100	–	–	–	–	20%	–	–	–
O=C(Cn1ncc2c3ccccc3n(Cc3ccccc3)c2c1=O)N1CCC2(CC1)OCCO2	–	·	·	–	·	–	·	·	·	·
CCOC(=O)C1SC2(C(F)(F)F)CC1(O)c1c(C)cc(C)nc1O2 (stereo unspecified)	–	25	–	–	–	–	–	–	–	–
Cc1cccc(N2C(=O)NC(=O)/C(=C/c3cc4c(cc3[N+](=O)[O-])OCO4)C2=O)c1	–	–	–	–	–	–	–	120%	–	–
CC(C)CCC1(CCO)C(=O)NC(=S)NC1=O	·	·	·	·	–	·	·	·	·	·
COc1ccc(-n2c(O)c(C(C)=NCc3ccco3)c(=O)[nH]c2=O)cc1	–	–	–	–	–	–	·	·	·	·
C=CCn1c(O)c(C=NCCN(C)C)c(=O)[nH]c1=O	·	–	–	·	–	·	·	·	·	·
O=C(Nc1ccc(C(F)(F)F)cc1)c1cccn(Cc2ccc3c(c2)OC(F)(F)O3)c1=O	–	25	–	–	–	–	–	–	–	–
CCOC(=O)C1(CCc2ccccc2)CCN(Cc2ccc(NC(C)=O)cc2)CC1	–	–	–	–	–	–	·	·	·	·
O=C1N[C@H](Cc2ccccc2)C(=O)N2[C@@H]3[C@H](C[C@@H]12)c1ccccc1N3OOSc1ccccc1	–	–	–	–	–	–	·	·	·	·
Cc1cc(OCC(=O)N2C[C@H]3C[C@@H](C2)c2cccc(=O)n2C3)c2c(C)c(C)c(=O)oc2c1	–	–	–	–	–	–	·	·	·	·
Cc1ccc(NP(=O)(Oc2ccccc2F)Oc2ccccc2F)cc1	–	–	–	–	–	–	·	·	·	·
NCCc1c[nH]c2ccc(F)cc12	–	–	–	–	·	–	·	·	·	·
Cc1ccccc1C(O)(Cc1ccccc1)C1CN2CCC1CC2 (stereo unspecified)	–	–	–	–	–	–	·	·	·	·
CN1CCc2nc(N)c(C#N)c(-c3ccccc3)c2C1	–	–	–	–	–	–	–	–	–	–
CCC(=NCCc1ccccc1)c1c(O)n(C)c(=O)n(C)c1=O	–	25	–	–	–	–	–	–	–	–
O=C(Cc1cccs1)N1CCC2(CC1)OCCO2	–	–	–	–	–	–	–	–	–	–
O=C(COc1ccccc1)c1cn(Cc2ccccc2)c2ccccc12	–	–	–	–	–	–	–	–	–	–
Nc1ncn[nH]1	·	–	–	·	–	·	·	·	·	·
Clc1ccc(CCNCc2ccncc2)c(Cl)c1	–	25	–	–	–	–	–	–	–	–
Cc1cc2c(C(F)(F)F)cc(=O)oc2c2c1NCCC2	–	–	–	–	–	–	18%	30%	–	–
CCN(CC)c1ccc(N=Cc2c(O)n(-c3ccc(Cl)cc3)c(=O)[nH]c2=O)cc1	–	–	–	–	–	–	–	–	–	–
CCOC(=O)C1(CCc2ccccc2)CCN(Cc2ccc3c(c2)OCCO3)CC1	–	25	–	–	–	–	–	–	–	–
C=Cn1ccnc1P(=S)(c1ccc(Cl)cc1)c1nccn1C=C	–	–	–	–	–	–	·	·	·	·
Cc1ccc(-c2cc(-c3ccc(C)cc3)[n+](-c3ccc(C(=O)[O-])cc3)c(-c3ccc(C)cc3)c2)cc1	·	–	–	·	–	·	·	·	·	·
c1ccc(CCN2CCC(N3CCN(c4ccccc4)CC3)CC2)cc1	–	25	–	–	–	–	–	–	–	–

Assay outcomes as filed in PubChem BioAssay.
